High-throughput results (PubChem)
PLK1 PBD inh: qHTS for Inhibitors of PLK1-PDB (polo-like kinase 1 - polo-box domain): Primary Screen. Serine/threonine-protein kinase PLK1 (Homo sapiens), P53350. Plk1 PBD binding of FITC phosphopeptide, fluorescence polarization. Potency, µM, usual class: inhibitors. hit rate 2.8% among 360,000. AID 720504, 2013; further: series mostly up to about 57 µM; nearly all actives have a fitted effect of over 65% in size
VDR inhibitor: Inhibitors of the vitamin D receptor (VDR): qHTS; AID 504847, 2011; VDR-SRC2-3 peptide fluorescence polarization, 2 h; Potency, µM, most hits filed as inhibitors; Vitamin D3 receptor (Homo sapiens), P11473; hit rate 0.93% among 400,000
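Fluorescence polarization assay measuring small-molecule disruption of VDR binding to the coregulator peptide SRC2-3. Compounds were pin-transferred (23 nl) into the reagent mix and incubated 2 h at room temperature before reading.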
WRN helicase inh: qHTS for Inhibitors of WRN Helicase; Potency, µM (highest dose often 114 µM), hits mostly inhibitors; hit rate 0.46% among 360,000; WRN helicase unwinding, fluorescent forked duplex, kinetic; AID 651768, 2012; Bifunctional 3'-5' exonuclease/ATP-dependent helicase WRN (Homo sapiens), Q14191; further: nearly all actives have a fitted effect of over 55% in size
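WRN at 20 nM final was preincubated with compound for 15 min at room temperature; reaction started with 100 nM forked duplex oligonucleotide carrying fluorophore and quencher plus 2 mM ATP (final). Unwinding followed kinetically by red fluorescence (ex 525/em 598 nm).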
PI5P4K alpha inh: qHTS for Inhibitors of phosphatidylinositol 5-phosphate 4-kinase (PI5P4K). Phosphatidylinositol 5-phosphate 4-kinase type-2 alpha (Homo sapiens), P48426. PI5P4Kalpha enzyme, ADP-Glo luminescence, 60 min; stronger effect = lower value. max response, %. hit rate 1.2% among 330,000. AID 652105, 2013; active means max response of -50% or lower; inconclusive means between -30% and -50%; inactive means -30% or higher; further: value at the top dose of about 77 µM
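Human PI5P4Kalpha with substrate in 0.038 M HEPES pH 7.4, 0.28 mM EGTA, 0.1% CHAPS, 5% DMSO; reaction started with 5 microM ATP (final), 60 min at room temperature. ADP formed read by ADP-Glo luminescence.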
FEN1 inhibitor: qHTS Assay for the Inhibitors of Human Flap endonuclease 1 (FEN1). P39748. Recombinant FEN1 flap cleavage, fluorescence, 15 min. Potency, µM (series often up to 114 µM), usual class: inhibitors. hit rate 0.35% among 390,000; further: nearly all actives have a fitted effect of over 65% in size
Target sequence (P39748 whole entry, looked up): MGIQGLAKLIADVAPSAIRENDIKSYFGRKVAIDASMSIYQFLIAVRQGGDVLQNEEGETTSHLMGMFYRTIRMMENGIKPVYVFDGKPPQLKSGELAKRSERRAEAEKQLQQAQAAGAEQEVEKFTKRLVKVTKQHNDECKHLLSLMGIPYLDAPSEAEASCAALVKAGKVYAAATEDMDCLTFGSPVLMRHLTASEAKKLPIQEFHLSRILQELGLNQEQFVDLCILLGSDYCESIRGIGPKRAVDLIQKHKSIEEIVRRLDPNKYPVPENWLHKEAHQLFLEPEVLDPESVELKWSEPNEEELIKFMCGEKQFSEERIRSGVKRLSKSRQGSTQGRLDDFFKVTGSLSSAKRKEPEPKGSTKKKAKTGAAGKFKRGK
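FEN1 at 10 nM, compound pretreatment for 15 min (room temperature), 50 nM final substrate to initiate; endpoint reads at 0 and 15 min; DMSO-only plates used as vehicle background.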
TCR act: Activators of T cell receptors: qHTS campaign. primary human leukocytes, anti-CD3, IL-2 HTRF, 48 h. Potency, µM (top dose mostly 9.22 µM), actives largely listed as activators. 330,000 tested, under 10 active. AID 504894, 2011
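IL-2 release read by HTRF sandwich (Eu cryptate donor, d2 acceptor, 665 nm emission) after 48 hr exposure of primary human leukocytes to compound together with anti-CD3 beads in the absence of co-stimulatory signals.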
Hits are given with their value; n = inactive; u = inconclusive; x = not tested or not shown; [ ] = remark or other dose. An excerpt weighted towards active compounds, which were near 3.7% of everything screened. Unless noted, the call rests on the fitted dose curve; in most records, active means well fitted curve in the direction sought with a large enough effect; inconclusive means small, poorly fitted or top-dose-only effect, or another doubt; inactive means no such curve, though single readings can be large; an effect the other way counts as inactive or inconclusive.

SMILES	PLK1 PBD inh	VDR inhibitor	WRN helicase inh	PI5P4K alpha inh	FEN1 inhibitor	TCR act
O=C(O)[C@H](Cc1ccccc1)N1C(=O)c2c(Cl)c(Cl)c(Cl)c(Cl)c2C1=O	27µM	u	u	n	n	n
CN1/C(=C/C=C/c2n(C)c3cc([N+](=O)[O-])c([N+](=O)[O-])cc3[n+]2C)C(C)(C)c2ccccc21	n	x	u	u	x	x
O=C(COc1ccccc1[N+](=O)[O-])c1ccccc1	n	n	n	n	n	n
c1csc(CNc2nc(-c3ccoc3)nc3ccccc23)c1	x	22µM	x	x	x	x
COc1ccccc1-c1ccc2ncnc(N(C)Cc3ccco3)c2c1	x	45µM	x	x	x	x
CCOC(=O)C1=C(C)N(CCCCCC(=O)O)C(=O)NC1c1ccc(Br)cc1 (centres undefined)	n	n	n	n	n	n
Cc1ccc(N(C)C(=O)Cn2nc(Cc3ccncc3)c3ccccc3c2=O)cc1C	x	n	x	x	n	x
O=C(NCC(c1ccc2c(c1)OCO2)N1CCOCC1)c1ccccc1F (centres undefined)	x	n	x	x	n	x
Oc1ccc(C2=NNC(=NCc3ccc4c(c3)OCO4)SC2)c(O)c1	n	n	n	n	n	n
CCOC(=O)C1=C(C)N(CCCC(=O)O)C(=O)NC1c1ccccc1OS(=O)(=O)c1ccccc1[N+](=O)[O-] (centres undefined)	n	n	n	-76	n	n
O=C1OC2(c3cc(I)c(O)c(I)c3Oc3c2cc(I)c(O)c3I)c2c(Cl)c(Cl)c(Cl)c(Cl)c21	x	5.01µM	x	x	x	x
COC1=C/C(=C/c2c(N)n3nc(-c4ccc(C)cc4)sc3nc2=O)C=CC1=O	n	n	n[11.6 µM]	-74.4	u	n
COc1ccc(-c2c(C#N)c(SCC(N)=O)nc3c2CCCC3)cc1	u	n	n	n	n	n
COCCNC(=O)C(c1ccco1)N(C(=O)Cn1nnc2ccccc21)c1cc(C)ccc1C (centres undefined)	3.4µM	u	n	n	n	n
CC(=O)Nc1ccc(SCC(=O)NC(=O)c2ccc(S(=O)(=O)N(C)C)cc2)cc1	11µM	u	n	n	n	n
CCN(C(=O)CCn1cnc2onc(-c3ccc(F)cc3)c2c1=O)c1ccc(OC)cc1	x	n	x	x	n	x
CC1=C(C(=O)OCC(Br)(Br)Br)C(c2cccc([N+](=O)[O-])c2)NC(=O)N1CCCC(=O)O (centres undefined)	n	n	n	-64.1	n	n
COc1ccc(-n2ncc(C(=O)N3CCN(C4CCCCC4)CC3)c2C2CCN(C(=O)OC(C)(C)C)CC2)cc1	x	n	x	x	n	x
Nc1ccccc1Sc1ccc(C(=O)c2ccccc2C(=O)O)cc1[N+](=O)[O-]	u	n	n	-66	n	n
Cc1ccc(C(=O)C2C(=O)c3ccccc3C2=O)cc1	n	n	n	x	n	x
O=C1N(O)C2(C=CCCC2)/C(=N\O)C12CCCCC2 (centres undefined)	30µM	n	n	n	n	n
O=C(Oc1ccc2c(c1)O/C(=C\c1ccncc1)C2=O)c1cccs1	n	n	n	u	n	n
O=C(CC1N=C2c3ccccc3N=C(SCC(=O)Nc3ccccc3F)N2C1=O)NCc1ccc2c(c1)OCO2 (centres undefined)	x	n	x	x	n	x
CCc1ccc(C2=C(C)C(N3CCC(C(=O)NCCc4ccco4)CC3)=NS2(=O)=O)cc1	x	n	x	x	n	x
O=C(CN1C(=O)/C(=C2\SC(=S)N(CCS(=O)(=O)O)C2=O)c2ccccc21)Nc1cccc(Br)c1	6.7µM	u	89.1µM	-97.3	u	n
SMILES	PLK1 PBD inh	VDR inhibitor	WRN helicase inh	PI5P4K alpha inh	FEN1 inhibitor	TCR act
CC(C)CNc1ncnc2oc(-c3ccco3)c(-c3ccco3)c12	x	n	x	x	u	x
O=C(CSc1nc2nc(-c3cccs3)cc(C(F)(F)F)c2c(=O)[nH]1)Nc1ccc(F)c(F)c1	7.5µM	n	u	n	u	n
CCOc1cc(/C=C2/SC(=S)N(Cc3ccccc3)C2=O)ccc1O	n	n	35µM	n	n	n
Cc1ncnc2nc[nH]c12	x	x	x	x	n	x
CN(N=O)c1ccc(/C=C/c2ccccc2)cc1	x	x	x	x	n	x
CCCC(=O)Nc1ccc(Cl)c(NC(=O)CC)c1	27µM	n	n	n	n	n
CCOC(=O)c1cc(S(=O)(=O)NCc2ccc(OC)cc2)[nH]n1	x	n	x	x	n	x
CCC1CCc2c(sc(N)c2C(N)=O)C1 (centres undefined)	u	u	n	u	n	n
O=C(NNc1cccc(Cl)n1)c1ccc(Cl)cc1Cl	n	n	n	n	n	n
O=C(NC1CCCCC1)C(c1ccc(-c2ccccc2)cc1)n1c(=O)c(-c2ccco2)nc2ccccc21 (centres undefined)	u	x	n	-92	x	x
CC(C)C1Nc2c(O)cc(Cl)c([N+](=O)[O-])c2C2C=CCC21 (centres undefined)	u	n	n[11.6 µM]	n	n	n
CN(C)C1C(=O)C(C(N)=O)C(=O)C2(O)C(=O)C3C(=O)c4c(O)ccc(Cl)c4C(O)C3CC12 (centres undefined)	x	n	x	x	x	x
N#Cc1c(-n2ncnc2-c2ccc(Br)cc2)sc2c1CCCCC2	x	n	x	x	n	x
NN=C1c2ccccc2C(=O)C1C(=O)C(c1ccccc1)c1ccccc1 (centres undefined)	n	n	50µM	-51	u	n
CCOC(=O)[C@H](Cc1ccc(O)cc1)NC(=O)c1ccccc1	x	n	x	x	x	x
Cc1cc(Nc2ccc(C)c(Cl)c2)n2nc(-c3ccccc3)nc2n1	x	n	x	x	n	x
CCOC(=O)C(Cc1ccccc1)NC(=O)CCc1c(C)nc2nc(C)nn2c1C (centres undefined)	27µM	u	n	n	n	x
CC1Cc2ccccc2N1c1ncnc2c1nnn2Cc1ccccc1Cl (centres undefined)	26.7µM	n	n	n	n	n
CCOC(=O)c1c(/N=C/c2cccc([N+](=O)[O-])c2O)sc2c1CCC2	27µM	n	n	n	n	n
CCCC(=O)OC/C(O)=C(\C#N)c1nc2ccccc2[nH]1	n	n	n	n	n	n
Cc1ccc(C2=NOC(=O)/C2=C\C=C\c2ccccc2)cc1	1.7µM	n	35µM	u	n	n
Cc1ccc(S(=O)(=O)/N=C2\C=C(NS(=O)(=O)c3ccccc3)C(=O)c3ccccc32)cc1	15µM	u	u	u	u	n
O=C(Nc1cc(S(=O)(=O)Nc2ccc(Cl)cc2)ccc1N1CCCCC1)c1ccc(F)cc1	12µM	u	n	n	n	n
CCC(=O)OCC(=O)[C@@]1(OC(=O)CC)[C@@H](C)C[C@@H]2[C@H]3CCC4=CC(=O)C=C[C@]4(C)[C@@]3(F)[C@@H](O)C[C@@]21C	x	n	x	x	x	x
Cc1ccc(S(=O)(=O)c2ncccc2[N+](=O)[O-])cc1	n	u	50.1µM	n	n	n
CCN(CC)c1ccc(C=C2C(=O)OC(C)(C(C)(C)C)OC2=O)cc1 (centres undefined)	u	u	u	n	n	n
C=CCN1CCN(c2nc3ccccc3nc2C#N)CC1	x	35.5µM	x	x	x	x
CCCNC(=O)CN1C(=O)NC(Cc2c[nH]c3ccccc23)C1=O (centres undefined)	27µM	u	n	n	n	n
Cc1ccccc1N1CCN(C2=NC(=O)/C(=C/c3cn[nH]c3-c3ccccc3)S2)CC1	n	n	n	-61	n	n
COC(=O)CC1Oc2ccccc2N(Cc2ccc(C)cc2)C1=O (centres undefined)	27µM	n	n	n	n	n
